Assay results taken from PubChem BioAssay (NCATS).
Inconclusive results are not listed. The source made the active and inactive calls. Unless noted, calls follow the shape of the full dose curve.

What was measured:
[1] = Natriuretic polypeptide receptor (hNpr1) antagonism - Pilot counterscreen GloSensor control cell line (AID 1347045); also: series mostly up to about 38 µM
Summary of the method: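 Cells were first seeded and incubated overnight at 37C, then loaded with 2% GloSensor substrate for 2 h. Compounds were added for 30 min at room temperature, followed by a baseline read, 50 uM SNP and a final read after 20 min.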

[2] = target: Atrial natriuretic peptide receptor 1 (Homo sapiens) (UniProt P16066); assay: Natriuretic polypeptide receptor (hNpr1) antagonism - Pilot screen (AID 1347049);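 also: HEK293 cells with hNpr1 and GloSensor cGMP luciferase stimulated by 0.1 nM hNppA; agonist-evoked cGMP luminescence read 20 min after hNppA addition; series mostly up to about 58 µM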
Summary of the method: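 Cells expressing receptor plus cGMP biosensor are seeded and incubated overnight at 37C, then loaded with GloSensor reagent (2% final) at room temperature for 2 h. Library compounds go on for 30 min. A pre-read precedes agonist (hNppA, 0.1 nM final) and a 20-min readout.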

[3] = target: Atrial natriuretic peptide receptor 2 (Homo sapiens) (UniProt P20594); assay: Natriuretic polypeptide receptor (hNpr2) antagonism - Pilot subtype selectivity assay (AID 1347050)
Summary of the method: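 Read-out: GloSensor luminescence (CCD imager), baseline vs post-stimulation. HEK293 cells expressing hNpr2; compounds pre-incubated 30-50 min at ambient temperature; hNppC 1 nM final, 20 min.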

[4] = NS1 protein of Zika virus - qHTS assay to identify small molecule inhibitors in human HEK 293 cells (AID 1347053; active = well fitted curve in the direction sought with a large enough effect; an effect the other way counts as inactive or inconclusive; also: nearly all actives have a fitted effect of over 55% in size; also: potency is read from the fitted curve at half-maximal effect)
Summary of the method: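 In this cell-based screen, HEK 293 cultures received compound for one hour before Zika MR766 at MOI = 0.5. NS1 was quantified 24 hours later by TR-FRET, normalized to virus-free wells and infected wells.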

[5] = target: T1, Tyrosine-protein phosphatase non-receptor type substrate 1 (Homo sapiens) + Leukocyte surface antigen CD47 (Homo sapiens) (UniProt P78324+Q08722); assay: CD47-SIRPalpha protein protein interaction - LANCE assay qHTS validation (AID 1347057; active = well fitted curve in the direction sought with a large enough effect in the signal ratio, with a control signal flat, not every such curve was filed as active; the % refers to the signal ratio; also: series mostly up to about 38 µM)
Summary of the method: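 Inhibition of soluble CD47/SIRPalpha ectodomain association by titrated compounds, measured as 665/615 nm time-resolved FRET ratio after sequential 30 min room-temperature incubations.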

[6] = target: T1, Tyrosine-protein phosphatase non-receptor type substrate 1 (Homo sapiens) + Leukocyte surface antigen CD47 (Homo sapiens); assay: CD47-SIRPalpha protein protein interaction - HTRF assay qHTS validation (AID 1347058; active = well fitted curve in the direction sought with a large enough effect in the signal ratio, not every such curve was filed as active; the % refers to the signal ratio; also: series mostly up to about 38 µM)
Summary of the method: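 Soluble extracellular domains (6His-CD47, Avi-tag-biotinylated SIRPalpha) in PBS pH 7.4 with 0.05% IGEPAL CA-630. Compounds were preincubated 30 min at RT with CD47 and anti-His-Eu, then SIRPalpha and SAV-XL665 were added. TR-FRET 665/615 ratio.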

[7] = target: T1, Tyrosine-protein phosphatase non-receptor type substrate 1 (Homo sapiens) + Leukocyte surface antigen CD47 (Homo sapiens); assay: CD47-SIRPalpha protein protein interaction - Alpha assay qHTS validation (AID 1347059; active = well fitted curve in the direction sought with a large enough effect; an effect the other way counts as inactive or inconclusive;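 also: bead proximity luminescence from CD47 binding SIRPalpha after compound preincubation with SIRPalpha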; also: potency is read from the fitted curve at half-maximal effect)
Summary of the method: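 In PBS (pH 7.4) with 0.05% IGEPAL CA-630, compound is preincubated with biotin-Avi-SIRPalpha ectodomain before His-CD47 ectodomain and affinity beads are added. Light-protected room-temperature incubations; AlphaScreen readout.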

[8] = target: Parathyroid hormone/parathyroid hormone-related peptide receptor (Homo sapiens) (UniProt Q03431); assay: qHTS for PTHR1 Agonists: Optimization Screen against the NCGC LOPAC library (AID 1347079; active = well fitted curve in the direction sought with a large enough effect; an effect the other way counts as inactive or inconclusive;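 also: GloSensor cAMP luminescence in HEK-293 GP2 cells expressing human PTHR1 with IBMX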)
Summary of the method: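 HEK-293 GP2 cells, PTHR1 + GloSensor cAMP; 3000 cells/well, o/n. Luciferin + IBMX 0.5mM each (stock), 1 hr 37C. Cpd titration, 1 hr 37C. Lum after 15 min RT. Ctrl M-PTH(1-15) top 10uM.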

[9] = qHTS for Inhibitors of the Functional Ribonucleoprotein Complex (vRNP) of Lassa (LASV) Arenavirus: LASV Primary Screen - GLuc reporter signal (AID 1347082; calls by dose curve; tested in HEK293 reporter line; also: nearly all actives have a fitted effect of over 60% in size; also: potency is read from the fitted curve at half-maximal effect)
[10] = qHTS for Inhibitors of the Functional Ribonucleoprotein Complex (vRNP) of Lassa (LASV) Arenavirus: Viability assay - alamar blue signal for LASV Primary Screen (AID 1347083; calls by dose curve; tested in HEK293 reporter line; also: nearly all actives have a fitted effect of over 80% in size; also: potency is read from the fitted curve at half-maximal effect)
[11] = qHTS for Inhibitors of the Functional Ribonucleoprotein Complex (vRNP) of Lymphocytic Choriomeningitis Arenaviruses (LCMV): Viability assay - alamar blue signal for LCMV Primary Screen (AID 1347085; calls by dose curve; tested in HEK293 reporter line; also: nearly all actives have a fitted effect of over 80% in size; also: potency is read from the fitted curve at half-maximal effect)
[12] = target: Nucleoprotein (Lymphocytic choriomeningitis virus (strain Armstrong)) (UniProt P09992); assay: qHTS for Inhibitors of the Functional Ribonucleoprotein Complex (vRNP) of Lymphocytic Choriomeningitis Arenaviruses (LCMV): LCMV Primary Screen - GLuc reporter signal (AID 1347086); also: nearly all actives have a fitted effect of over 70% in size; also: potency is read from the fitted curve at half-maximal effect

Measured: Potency

Nucleoprotein (Lymphocytic choriomeningitis virus (strain Armstrong)), sequence (P09992 whole entry, looked up): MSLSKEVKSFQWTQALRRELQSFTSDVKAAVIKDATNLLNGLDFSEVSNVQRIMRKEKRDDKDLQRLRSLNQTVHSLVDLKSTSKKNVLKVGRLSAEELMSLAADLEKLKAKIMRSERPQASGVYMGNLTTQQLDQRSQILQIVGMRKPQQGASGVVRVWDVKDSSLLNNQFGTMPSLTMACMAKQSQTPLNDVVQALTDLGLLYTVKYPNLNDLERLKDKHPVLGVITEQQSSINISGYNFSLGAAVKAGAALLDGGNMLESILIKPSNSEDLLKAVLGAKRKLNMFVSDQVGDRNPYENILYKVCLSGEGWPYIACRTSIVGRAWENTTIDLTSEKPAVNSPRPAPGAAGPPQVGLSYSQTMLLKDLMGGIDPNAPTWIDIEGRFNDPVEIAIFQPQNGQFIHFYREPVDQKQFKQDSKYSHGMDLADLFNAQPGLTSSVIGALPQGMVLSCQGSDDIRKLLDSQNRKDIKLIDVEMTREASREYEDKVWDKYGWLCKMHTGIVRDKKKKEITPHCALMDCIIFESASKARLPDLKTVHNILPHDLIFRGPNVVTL
T1 sequence (P78324 whole entry, looked up, the tested form may be a part): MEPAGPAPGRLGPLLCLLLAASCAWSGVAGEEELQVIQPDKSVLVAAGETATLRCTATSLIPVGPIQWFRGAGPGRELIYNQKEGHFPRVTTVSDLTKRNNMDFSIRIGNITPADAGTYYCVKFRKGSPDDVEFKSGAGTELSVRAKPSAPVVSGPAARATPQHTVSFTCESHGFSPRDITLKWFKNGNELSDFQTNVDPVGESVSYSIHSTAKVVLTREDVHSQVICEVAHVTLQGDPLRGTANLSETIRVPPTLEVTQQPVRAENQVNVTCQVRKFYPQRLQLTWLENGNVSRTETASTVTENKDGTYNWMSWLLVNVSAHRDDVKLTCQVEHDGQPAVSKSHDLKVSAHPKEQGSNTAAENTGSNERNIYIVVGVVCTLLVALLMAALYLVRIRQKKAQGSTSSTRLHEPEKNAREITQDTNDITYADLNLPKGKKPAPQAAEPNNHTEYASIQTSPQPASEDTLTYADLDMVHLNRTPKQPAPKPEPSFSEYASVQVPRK
T1 sequence (Q08722 whole entry, looked up, the tested form may be a part): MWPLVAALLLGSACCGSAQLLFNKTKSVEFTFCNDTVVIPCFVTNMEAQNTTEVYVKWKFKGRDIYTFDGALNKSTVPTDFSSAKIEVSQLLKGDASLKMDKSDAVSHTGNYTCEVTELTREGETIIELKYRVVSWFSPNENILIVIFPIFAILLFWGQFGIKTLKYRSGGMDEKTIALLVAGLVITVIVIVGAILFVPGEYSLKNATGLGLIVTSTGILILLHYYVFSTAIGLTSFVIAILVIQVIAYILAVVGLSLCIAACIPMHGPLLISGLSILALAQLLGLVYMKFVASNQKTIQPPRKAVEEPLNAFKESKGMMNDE
Atrial natriuretic peptide receptor 2 (Homo sapiens), sequence (P20594 whole entry, looked up): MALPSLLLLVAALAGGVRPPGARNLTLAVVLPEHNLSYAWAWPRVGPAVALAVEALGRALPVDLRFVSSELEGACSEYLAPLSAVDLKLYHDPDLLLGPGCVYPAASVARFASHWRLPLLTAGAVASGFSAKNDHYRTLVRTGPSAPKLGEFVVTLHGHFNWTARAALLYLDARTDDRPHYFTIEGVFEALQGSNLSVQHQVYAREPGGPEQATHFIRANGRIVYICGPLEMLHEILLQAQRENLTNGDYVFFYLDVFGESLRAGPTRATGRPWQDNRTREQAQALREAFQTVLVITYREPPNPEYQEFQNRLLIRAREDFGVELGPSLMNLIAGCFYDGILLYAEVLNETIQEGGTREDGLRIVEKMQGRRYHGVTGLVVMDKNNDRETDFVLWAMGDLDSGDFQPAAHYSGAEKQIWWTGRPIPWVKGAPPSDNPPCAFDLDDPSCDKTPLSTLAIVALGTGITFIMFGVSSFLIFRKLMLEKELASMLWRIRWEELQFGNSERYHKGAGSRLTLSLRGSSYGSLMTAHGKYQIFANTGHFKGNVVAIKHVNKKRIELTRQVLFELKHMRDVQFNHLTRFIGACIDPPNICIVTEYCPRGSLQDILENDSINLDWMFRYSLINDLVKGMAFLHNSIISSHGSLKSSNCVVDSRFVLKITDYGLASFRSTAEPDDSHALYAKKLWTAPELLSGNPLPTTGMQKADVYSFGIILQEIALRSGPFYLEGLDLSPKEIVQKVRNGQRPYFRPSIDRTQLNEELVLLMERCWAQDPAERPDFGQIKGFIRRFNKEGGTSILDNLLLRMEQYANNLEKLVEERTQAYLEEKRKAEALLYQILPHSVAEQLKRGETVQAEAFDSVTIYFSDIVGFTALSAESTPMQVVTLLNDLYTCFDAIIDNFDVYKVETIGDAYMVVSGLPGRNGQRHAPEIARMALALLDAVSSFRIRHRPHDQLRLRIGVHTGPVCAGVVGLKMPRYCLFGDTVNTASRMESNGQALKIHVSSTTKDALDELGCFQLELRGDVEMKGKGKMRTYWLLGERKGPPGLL
Atrial natriuretic peptide receptor 1 (Homo sapiens), sequence (P16066 whole entry, looked up): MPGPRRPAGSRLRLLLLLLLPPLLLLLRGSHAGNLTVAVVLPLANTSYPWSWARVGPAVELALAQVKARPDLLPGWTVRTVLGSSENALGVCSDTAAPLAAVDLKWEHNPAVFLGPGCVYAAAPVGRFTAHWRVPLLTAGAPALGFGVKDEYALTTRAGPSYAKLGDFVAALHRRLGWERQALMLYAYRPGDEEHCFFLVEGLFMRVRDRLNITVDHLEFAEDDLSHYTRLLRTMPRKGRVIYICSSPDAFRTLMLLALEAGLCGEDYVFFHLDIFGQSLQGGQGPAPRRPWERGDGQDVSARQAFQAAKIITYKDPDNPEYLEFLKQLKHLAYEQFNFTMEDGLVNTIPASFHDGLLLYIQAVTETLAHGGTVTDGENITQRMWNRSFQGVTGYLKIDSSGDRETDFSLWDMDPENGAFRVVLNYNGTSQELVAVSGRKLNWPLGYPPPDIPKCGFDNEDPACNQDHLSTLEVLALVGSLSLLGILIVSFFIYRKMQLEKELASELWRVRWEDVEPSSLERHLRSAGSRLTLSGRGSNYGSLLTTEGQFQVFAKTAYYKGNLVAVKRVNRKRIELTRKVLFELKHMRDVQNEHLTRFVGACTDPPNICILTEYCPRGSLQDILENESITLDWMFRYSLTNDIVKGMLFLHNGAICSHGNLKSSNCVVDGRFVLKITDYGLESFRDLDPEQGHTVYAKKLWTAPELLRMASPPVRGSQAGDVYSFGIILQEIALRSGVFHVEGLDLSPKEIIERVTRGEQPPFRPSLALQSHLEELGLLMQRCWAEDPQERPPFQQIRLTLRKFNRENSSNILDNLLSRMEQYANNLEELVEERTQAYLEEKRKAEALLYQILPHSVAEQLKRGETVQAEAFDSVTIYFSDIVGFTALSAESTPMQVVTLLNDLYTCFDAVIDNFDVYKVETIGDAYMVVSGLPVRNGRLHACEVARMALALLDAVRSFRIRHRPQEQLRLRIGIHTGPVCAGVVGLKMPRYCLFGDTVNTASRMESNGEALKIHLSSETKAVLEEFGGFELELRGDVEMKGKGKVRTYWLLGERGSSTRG
Parathyroid hormone/parathyroid hormone-related peptide receptor (Homo sapiens), sequence (Q03431 whole entry, looked up): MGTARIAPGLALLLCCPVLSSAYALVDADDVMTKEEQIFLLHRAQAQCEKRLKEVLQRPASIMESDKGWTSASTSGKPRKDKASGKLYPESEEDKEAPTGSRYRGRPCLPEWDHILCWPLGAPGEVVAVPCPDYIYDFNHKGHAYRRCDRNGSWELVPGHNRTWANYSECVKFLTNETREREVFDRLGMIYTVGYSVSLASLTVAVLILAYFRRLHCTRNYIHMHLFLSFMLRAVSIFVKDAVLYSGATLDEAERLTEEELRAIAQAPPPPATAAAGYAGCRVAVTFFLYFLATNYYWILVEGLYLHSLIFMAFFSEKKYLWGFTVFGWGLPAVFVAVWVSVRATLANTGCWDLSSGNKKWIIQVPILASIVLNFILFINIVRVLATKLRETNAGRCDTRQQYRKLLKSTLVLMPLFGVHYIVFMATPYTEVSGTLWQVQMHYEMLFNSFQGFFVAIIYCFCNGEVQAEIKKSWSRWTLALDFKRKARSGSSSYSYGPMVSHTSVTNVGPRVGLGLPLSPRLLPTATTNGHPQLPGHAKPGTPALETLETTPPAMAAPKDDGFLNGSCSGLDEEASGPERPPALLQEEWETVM

C=CCN1CC[C@]23CCCCC2[C@H]1Cc1ccc(O)cc13 (stereo partly drawn)
inactive: [1] | [2] | [3] | [4] | [5] | [6] | [7] | [8] | [9] | [10] | [11] | [12]

C[N+]1(C)C2CCC1CC(OC(=O)C(CO)c1ccccc1)C2 (stereo not drawn)
inactive: [1] | [2] | [3] | [5] | [6] | [7] | [8] | [9] | [10] | [11] | [12]

NCc1cc(=O)[nH]o1
inactive: [1] | [2] | [3] | [5] | [6] | [7] | [8] | [9] | [10] | [11] | [12]

CC(=O)[C@H]1CCC2C3CC[C@H]4C[C@H](O)CC[C@]4(C)C3CC[C@@]21C (stereo partly drawn)
inactive: [1] | [2] | [3] | [5] | [6] | [7] | [8] | [9] | [10] | [11] | [12]

NC(N)=NOCCC(N)C(=O)O (stereo not drawn)
inactive: [1] | [2] | [3] | [4] | [5] | [6] | [7] | [8] | [9] | [10] | [11] | [12]

CCCN(CCC)C1CCc2ccc(O)cc2C1 (stereo not drawn)
inactive: [1] | [2] | [3] | [4] | [5] | [6] | [7] | [8] | [9] | [10] | [11] | [12]

CCCCc1ccc(C(=O)O)nc1
active: [7] 16.5 µM
inactive: [1] | [2] | [3] | [4] | [5] | [6] | [8] | [9] | [10] | [11] | [12]

Cn1cnc(CCN)c1
inactive: [1] | [2] | [3] | [4] | [5] | [6] | [7] | [8] | [9] | [10] | [11] | [12]

O=C(O)[C@@H]1CCN1
inactive: [1] | [2] | [3] | [4] | [5] | [6] | [7] | [8] | [9] | [10] | [11] | [12]

Nc1ccc([N+](=O)[O-])cc1
inactive: [4]

CCCN(CCC)[C@@H]1CCc2ccc(O)cc2C1
inactive: [1] | [2] | [3] | [4] | [5] | [6] | [7] | [8] | [9] | [10] | [11] | [12]

CN(C)CC=CC(=O)Nc1cc2c(Nc3ccc(F)c(Cl)c3)ncnc2cc1O[C@H]1CCOC1
active: [9] 13.7 µM | [10] 24.3 µM

Cc1cnc(-c2cnc(NCCNc3ccc(C#N)cn3)nc2-c2ccc(Cl)cc2Cl)[nH]1
inactive: [9] | [10]

Cc1c(N)nc([C@H](CC(N)=O)NC[C@@H](N)C(N)=O)nc1C(=O)N[C@H](C(=O)N[C@@H](C)[C@H](O)[C@@H](C)C(=O)N[C@@H](C(=O)NCCc1nc(-c2nc(C(=O)NCCC[S+](C)C)cs2)cs1)[C@@H](C)O)C(O[C@H]1O[C@H](CO)[C@H](O)[C@@H](O)[C@@H]1O[C@H]1O[C@H](CO)[C@@H](O)[C@H](OC(N)=O)[C@H]1O)c1cnc[nH]1 (stereo partly drawn)
active: [4] 2.96 µM | [10] 7.69 µM
inactive: [9] | [12]

CCC(=O)O[C@@H]1C=C2CCC3C(CCC4(C)C3CC[C@@H]4OC(=O)CC)C2CC1 (stereo partly drawn)
inactive: [4] | [9] | [10] | [11] | [12]

C=CCC1=C(C)C(OC(=O)C2C(C=C(C)C)C2(C)C)CC1=O (stereo not drawn)
inactive: [4] | [10]

O=[N+]([O-])c1c2ccccc2cc2ccccc12
inactive: [4] | [9] | [10] | [11] | [12]

CC(C)c1ccc2c(c1)c(SC(C)(C)C)c(CC(C)(C)C(=O)O)n2Cc1ccc(Cl)cc1
active: [9] 12.2 µM | [10] 12.2 µM

CC(C)(C)c1ccc(O)c(O)c1
inactive: [9]

CC1=C[C@@H]2[C@@H]([C@@H](O)C[C@@]3(C)[C@H]2C[C@@H](C)[C@]3(O)C(=O)CO)[C@@]2(C)Cc3cnn(-c4ccccc4)c3C=C12
inactive: [9]

C#C[C@]1(O)C=C[C@@H]2[C@@H]3CCC4=CC(=O)CC[C@@H]4[C@H]3CC[C@@]21CC
inactive: [4] | [9] | [10] | [11] | [12]

CCN(CC)CCCCNc1ncc2cc(-c3cc(OC)cc(OC)c3)c(NC(=O)NC(C)(C)C)nc2n1
inactive: [9]
active: [10] 19.3 µM

Cc1ccc(NC(=O)c2cccc(C(C)(C)C#N)c2)cc1Nc1ccc2ncn(C)c(=O)c2c1
inactive: [9]
active: [10] 17.2 µM

CC(=O)c1c(C)c2cnc(Nc3ccc(N4CCNCC4)cn3)nc2n(C2CCCC2)c1=O
active: [10] 30.6 µM
inactive: [9]

CC1=C(C(=O)O)N2C(=O)[C@@H](N)[C@H]2SC1
inactive: [4] | [9] | [10] | [11] | [12]

COC[C@H]1OC(=O)c2coc3c2[C@@]1(C)C1=C(C3=O)[C@@H]2CC[C@H](O)[C@@]2(C)C[C@@H]1OC(C)=O
inactive: [9]

COC(=O)c1c(Cl)c(Cl)c(C(=O)OC)c(Cl)c1Cl
inactive: [9] | [10]

COc1ccc(C(=O)c2c(C)n(CCN3CCOCC3)c3cc(I)ccc23)cc1
inactive: [4] | [11] | [12]

COc1ccc(C(c2ccc(OC)cc2)C(Cl)(Cl)Cl)cc1
inactive: [4] | [11] | [12]

Nc1ccc(Cl)cc1N
inactive: [4] | [9] | [10] | [11] | [12]

[Cl][In]([Cl])[Cl]
inactive: [9]

CN(C)CCCN=c1c2ccccc2n(C)c2[nH]c(=O)n(C)c(=O)c12
inactive: [9]
active: [10] 19.3 µM

Cc1ccc(NC(=O)c2ccc(CN3CCN(C)CC3)cc2)cc1Nc1nc(-c2cccnc2)cs1
inactive: [9]

Cc1cc([C@@H](C)Nc2ccccc2C(=O)O)c2nc(N3CCOCC3)cc(=O)n2c1
active: [9] 39.5 µM | [10] 5.59 µM

COc1cc2c(cc1O)CC[C@@H]1[C@@H]2CC[C@]2(C)[C@@H](O)CC[C@@H]12
inactive: [9]

CC(=O)N(C)C1(c2ccccc2)CCN(CCC[C@]2(c3ccc(Cl)c(Cl)c3)CCCN(C(=O)c3ccccc3)C2)CC1
inactive: [9] | [10]

CC1(C)CC/C(=C/c2ccc(Cl)cc2)C1(O)Cn1cncn1 (stereo not drawn)
inactive: [9] | [10]

Cc1cccc(-c2[nH]c(C(C)(C)C)nc2-c2ccc3nccnc3c2)n1
active: [9] 9.68 µM

CCOc1ccc(Nc2nc(-c3c(C)nc4ccccn34)cs2)cc1
inactive: [9]
active: [10] 0.0049 µM

O=S(=O)(c1ccc(Cl)cc1)c1ccc(Cl)cc1
inactive: [4] | [9] | [10] | [11] | [12]

Fc1cc(Br)ccc1CBr
inactive: [4] | [9] | [10] | [11] | [12]

CO[C@H]1CCC(O[C@H]2C[C@H]([C@]3(C)CC[C@]4(C[C@H](O)[C@@H](C)[C@@H]([C@@H](C)C=C(C)C(=O)[C@H](C)C[C@H](C)C(=O)O)O4)O3)O[C@]3(O[C@@H]([C@H]4O[C@@](O)(CO)[C@H](C)C[C@H]4C)C[C@H]3C)[C@H]2C)O[C@H]1C (stereo partly drawn)
inactive: [9] | [11] | [12]
active: [4] 0.743 µM

C[C@@H]1CN(CC(=O)Nc2ccc3c(c2)Cc2cccc(-c4cc(=O)cc(N5CCOCC5)o4)c2S3)C[C@H](C)O1
inactive: [9]

O=C(Nc1ccccc1-c1ccc(Cl)cc1)c1cccnc1Cl
inactive: [4] | [9] | [10] | [11] | [12]

CCNC(=O)C[C@@H]1N=C(c2ccc(Cl)cc2)c2cc(OC)ccc2-n2c(C)nnc21
inactive: [4]
active: [10] 3.06 µM | [11] 1.22 µM | [12] 1.22 µM

COC(C)(C)CCCC(C)C/C=C/C(C)=C/C(=O)OC(C)C (stereo not drawn)
inactive: [4] | [9] | [10] | [11] | [12]

Nc1cccc2c(N)cccc12
inactive: [9]

CCCCn1c(=O)n(Cc2ccccc2F)c(=O)c2[nH]c(Cc3ccc(NC(C)=O)cc3)nc21
inactive: [9]

CC(C)C(=O)Nc1ncc(-c2cc(C(F)F)nn2-c2c(Cl)cccc2Cl)s1
inactive: [9]

c1cc(-c2cnn3cc(-c4ccc(OCCN5CCCCC5)cc4)cnc23)ccn1
active: [9] 34.3 µM | [10] 17.2 µM

CCN(CC)CCOc1ccc(Nc2ncc3cc(-c4c(Cl)cccc4Cl)c(=O)n(C)c3n2)cc1
active: [9] 1.93 µM | [10] 0.0306 µM | [11] 0.172 µM

Cc1cc2c(cc1C1(c3ccc(C(=O)O)cn3)CC1)C(C)(C)CCC2(C)C
inactive: [9] | [10] | [11] | [12]

COc1cc2ncnc(-n3nc(-c4ccccn4)nc3N)c2cc1OC
active: [9] 13.7 µM | [10] 19.3 µM | [11] 7.69 µM | [12] 2.43 µM

O=C(C=Cc1c(C(=O)O)[nH]c2cc(Cl)cc(Cl)c12)Nc1ccccc1
inactive: [9] | [10] | [11] | [12]

COc1ccc2c(c1)CC[C@@H](CN(C)CC(=O)O)[C@H]2c1ccccc1
inactive: [9]
active: [10] 10.9 µM | [11] 4.85 µM
